The supplement of paper PMC3334620
Whole data set: some 33,000 sequences, median “E-score (-0.5 to 0.5)” near -8e-05, cut for the highest 2% near 0.23. For the sample, the highest values were picked, then their nearest neighbours and some sequences at random.

What follows are sequences tested against T1, Nrg2 (UniProt P38082) (assay: PBM E-score (8-mer binding enrichment) (E-score (-0.5 to 0.5)); higher = stronger / more preferred TF binding). Details: protein concentration: 100 nM; construct: GST-full length.
T1 sequence: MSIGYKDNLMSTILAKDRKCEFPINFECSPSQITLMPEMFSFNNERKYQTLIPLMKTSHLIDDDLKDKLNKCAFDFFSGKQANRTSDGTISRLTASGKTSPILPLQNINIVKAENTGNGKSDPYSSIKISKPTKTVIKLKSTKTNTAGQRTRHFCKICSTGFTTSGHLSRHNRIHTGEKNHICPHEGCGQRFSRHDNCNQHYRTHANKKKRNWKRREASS
How it was run: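 Detection of bound protein used fluorescent anti-GST, with scans normalised by masliner. The proteins were GST-tagged yeast transcription factors applied at about 100-200 nM to universal all-10-mer Agilent arrays made double-stranded by primer extension. Each ungapped eight-base word, pooled with its reverse complement, was scored with an E-score from the Universal PBM Analysis Suite.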

Sequence | PBM E-score
AACGTAGG | -0.148
ATAATTGA | 0.276
ATGCGACA | 0.0603
ATCGTGCG | 0.272
AGCTATAC | -0.101
CGTCGCCC | -0.282
GCAATAGC | 0.133
AGAACCGC | 0.0943
AGTCCCTC | -0.0587
CAGGGCCA | -0.0826
CCTATATA | 0.0688
CCTCCAAA | -0.0762
AAAGCCCG | -0.147
AAGGGCCA | -0.0108
TAAATCGA | 0.151
ACGTGGCT | -0.0848
ACGCAGCT | 0.0108
ATGAAGTC | -0.0277
CTCGATAA | 0.041
AATAAATA | 0.246
ATTGCGTA | 0.145
ACTCTGCC | -0.142
CGTTAAAG | 0.00135
TACAAATA | 0.0774
CATAATTA | 0.173

Sequence | PBM E-score
ACCCGTGG | -0.111
GAATTCCA | 0.188
GTGGCAGA | -0.276
CTTGCGCC | -0.0573
GGCGCAGA | -0.0307
ACAGGGTC | 0.402
CCCAGACG | -0.0304
GGAAATGA | 0.25
GATACCCC | 0.0656
CTGATCTA | 0.00323
ATCTGAGG | 0.0579
AGCCGCCC | -0.0653
ATAACCCA | -0.0462
GTAAATCA | 0.24
AACTTATC | 0.121
GCCGGAAA | 0.104
CTTAAAAC | 0.0325
GAGTCTGA | -0.0871
CTATGATA | 0.0584
CAAGGGAC | 0.261
GGGATCAA | -0.0876
AATCGTTC | 0.0566
GCAAAACC | 0.0964
TGCGGGAA | 0.125
TCAGTGCA | 0.0253

Sequence | PBM E-score
ATACATAT | 0.235
TCCTGAGA | -0.0364
CGGCATTA | 0.0976
GATTATAC | 0.235
AATACAAA | 0.269
CCCAACTA | 0.174
AAGGAAAC | -0.128
CGGCTATA | -0.0676
ATAAGAAT | 0.135
AATTGCTA | 0.0948
CCACGGGC | -0.139
CGGGACCC | -0.0126
ATTTGTTA | 0.113
GAGCGCGC | 0.263
GAACACTA | 0.0307
ATATAACC | 0.145
GGGTCTCA | 0.0513
AAAGCAAA | 0.102
GAGGCCGA | -0.0441
CTTTACTA | 0.26
CATACTAA | 0.114
CATTTCCA | 0.237
ATAAAAAA | 0.0337
CTCCCAAC | -0.0556
AGTCCCTG | 0.294

Sequence | PBM E-score
ATATCAAT | 0.212
GCTCAAGC | -0.0931
CAAATGCG | 0.268
ATACATGC | -0.0508
ATTCTTTA | -0.0742
ATTGATAG | -0.0275
CAATATAA | 0.212
AGGGACAT | 0.301
AAATAATA | 0.203
GATCCAAA | 0.284
AGGCAAGA | -0.0756
CGCTAGCC | -0.255
CTTAGTAA | 0.0233
CACCCTGG | 0.0652
GCCGAGGC | 0.177
CTCGCGAG | 0.257
ACGGAAAC | -0.0771
AAATTGTT | 0.0684
GAGCGCGA | 0.196
CAGAGGGG | -0.314
AATTTGAC | 0.127
AGCACAAC | 0.0937
CGCGGTTC | 0.0879
CAGCAATC | 0.0368
TATATATA | 0.269

Sequence | PBM E-score
GAACTGCA | 0.0913
AAACTCCC | -0.0959
AATTAAAA | 0.126
ATTTCTCG | 0.285
AACAAATG | 0.0558
GCTTGCTA | -0.0547
CGTTCTCA | -0.0327
AGGGTCGA | 0.262
ACCCTTGA | 0.242
AGCAGACC | 0.135
CCTCGTAC | 0.0199
AACCTGAT | 0.0634
ATGTGCAC | 0.0387
ACTCAAGC | -0.148
CCTTCGCC | -0.31
CCAGTTTC | 0.0541
GCCGGACA | 0.0968
ACCGCGGG | 0.171
GCCTGAGC | -0.213
CCCCAGAA | -0.0495
CCGTGGAA | -0.00678
AATGCAAG | 0.0402
TCCAGACA | -0.0642
AGCCGACT | -0.111
AGCAGGGG | -0.182

Sequence | PBM E-score
GACCGGAC | -0.168
CTTATGGC | -0.0261
AAGAAAAG | -0.0237
AGACAATA | 0.204
AGTAAGGA | -0.00565
ATTGAACG | -0.0983
AAGTAAGG | 0.159
CGTATTAG | 0.0345
CAGTATTA | 0.244
CTGCTTGA | -0.0823
ATGTCCGA | -0.0732
GGTATTTA | 0.0832
GAGGGTCC | 0.282
TATGCAAA | -0.0899
CGCACAAG | 0.0299
GCCACAAA | 0.0838
ACCCAGGG | 0.0967
TAAACTAA | 0.186
CGCGGGGA | 0.165
AATAAATG | 0.158
GCGCAGAA | 0.248
CAGGGATA | 0.286
AACTATCG | 0.0118
CTGCCACA | -0.117
AATCTCGG | 0.0273

Sequence | PBM E-score
CACCCTGC | 0.191
CGCAGCTA | -0.0329
ATTTCTCA | 0.0394
GCACCCTA | 0.105
GGCGCCTA | -0.0964
AAATAATT | 0.243
CGAGACCC | 0.263
GTAGTGGA | 0.152
GAACAATC | 0.0696
ATGGCGCC | 0.0356
AAGAATGG | 0.0626
ACGGACGT | -0.169
GTCCCACA | 0.0612
AATCGGAA | 0.242
CCCTGGAC | 0.295
CGCGCTGA | 0.0409
TACTAAAA | 0.0854
GCGGAATA | 0.0652
TGAACGCA | 0.0815
AGATACTG | 0.242
CCACCGAA | 0.0334
TACCCCAA | 0.247
